The values below come from PubChem BioAssay (Tox21).

The target in experiment [1] is Aryl hydrocarbon receptor (Homo sapiens) (UniProt P35869). As to the kind of experiment: qHTS assay to identify small molecule that activate the aryl hydrocarbon receptor (AhR) signaling pathway (AID 743085).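 For activation: HG2L7.5c1 human HepG2 liver cells with stably integrated DRE-driven firefly reporter; series mostly up to about 70 µM.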 Note: nearly all actives have a fitted effect of over 15% in size. Note: potency is the fitted concentration of half-maximal effect. The method in brief: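 Luminescence read-out: ONE-Glo reagent, 30 min at room temperature, in HG2L7.5c1 HepG2 reporter cells treated 24 h at 37C. Viability was measured beforehand by CellTiter-Fluor fluorescence after 30 min at 37C.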

The nature of experiment [2]: qHTS assay to identify small molecule that activate the aryl hydrocarbon receptor (AhR) signaling pathway - cell viability counter screen (AID 743086). Note: nearly all actives have a fitted effect of over 45% in size. Note: potency is the fitted concentration of half-maximal effect. A digest of the protocol: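 HepG2-AhR-luc (HG2L7.5c1) cells, 4000/well, were preincubated 5 h at 37C, exposed to compound in qHTS format for 24 hr at 37C, then given CellTiter-Fluor for 30 min; viability was read as fluorescence in the reporter wells.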
In general terms: In qHTS, concentration-response curves come from the screen itself.

Experiment [3] in a line: qHTS assay for small molecule activators of the heat shock response signaling pathway - cell viability counter screen (AID 743209). Note: nearly all actives have a fitted effect of over 50% in size. The method in brief: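 Cytotoxicity counter screen run in the same wells as the heat-shock bla reporter assay: HeLa HSE-bla cells, 5 h compound exposure at 37 C, viability read by CellTiter-Glo luminescence.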
Experiment [4] is described as follows: qHTS assay for small molecule activators of the heat shock response signaling pathway (AID 743210; active = well fitted activation curve with a large enough effect in the signal ratio in the repeat runs, with a control signal flat, not every such curve was filed as active; the % refers to the signal ratio; note: potency is the fitted concentration of half-maximal effect;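 for activation: HeLa cells with beta-lactamase reporter driven by heat shock elements; series mostly up to about 63 µM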). The method in brief: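 Activation of heat shock element-controlled beta-lactamase expression is measured in HeLa cells by LiveBLAzer FRET fluorescence, with compound exposure lasting 5 h at 37 C and substrate loading 2.5 h at room temperature.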
Experiment [5] can be described thus: qHTS assay to identify small molecule agonists of the peroxisome proliferator-activated receptor delta (PPARd) signaling pathway - cell viability counter screen (AID 743211). Note: nearly all actives have a fitted effect of over 55% in size. Note: potency is the fitted concentration of half-maximal effect. The method in brief: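 Read-out: CellTiter-Glo luminescence, 30 min RT, measured in the same wells as the beta-lactamase reporter. Cells: GeneBLAzer PPAR delta UAS-bla HEK293H, 3000 cells/well, compound exposure 17 h at 37C.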

A short description of experiment [6]: qHTS assay to identify small molecule antagonists of the peroxisome proliferator-activated receptor gamma (PPARg) signaling pathway - cell viability counter screen (AID 743194). Note: nearly all actives have a fitted effect of over 55% in size. The method in brief:
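PPARg-UAS-bla HEK293H cells were plated, rested 5 h at 37 C, then treated with compounds plus rosiglitazone (50 nM final) for 17 h at 37 C; viability was then read by CellTiter-Glo luminescence after 30 min at room temperature.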

The nature of experiment [7]: qHTS assay for small molecule agonists of the antioxidant response element (ARE) signaling pathway - cell viability counter screen (AID 743203; calls by dose curve; note: nearly all actives have a fitted effect of over 55% in size). A digest of the protocol:
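Viability counter screen: CellTiter-Glo luminescence, read after 30 min at room temperature, in ARE-bla HepG2 wells. Compound exposure lasted 16 h at 37C/5% CO2, following a 5 h pre-incubation of the cells after plating.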

In experiment [8] the target is Peroxisome proliferator-activated receptor gamma (Homo sapiens) (UniProt P37231). The experiment is described as follows: qHTS assay to identify small molecule agonists of the peroxisome proliferator-activated receptor gamma (PPARg) signaling pathway (AID 743094; active = well fitted activation curve with a large enough effect in the signal ratio in the repeat runs, not every such curve was filed as active; the % refers to the signal ratio). A digest of the protocol: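 Agonist activity was taken from a beta-lactamase reporter (FRET substrate, 1 h at room temperature) in HEK293H cells carrying a PPARg UAS-bla construct. Compounds in DMSO were incubated 17 h at 37C after a 5 h cell pre-incubation.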

The target is the same in experiment [9]. As to the kind of experiment: qHTS assay to identify small molecule antagonists of the peroxisome proliferator-activated receptor gamma (PPARg) signaling pathway (AID 743191; calls by dose curve; note: series mostly up to about 63 µM; nearly all actives have a fitted effect of over 30% in size). The method in brief:
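GeneBLAzer PPARg UAS-bla HEK293H cells carrying a UAS-driven beta-lactamase reporter were plated at 3000 cells/well, preincubated 5 h at 37C, then given compound for 17 h at 37C; LiveBLAzer B/G FRET substrate was read after 1 h at room temperature.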

Experiment [10] is described as follows: qHTS assay for small molecule agonists of the antioxidant response element (ARE) signaling pathway (AID 743202; active = well fitted activation curve with a large enough effect in the signal ratio in the repeat runs, not every such curve was filed as active; the % refers to the signal ratio; note: potency is the fitted concentration of half-maximal effect). A digest of the protocol:
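Steps: seed ARE-bla HepG2 cells (2,000/well); incubate 5 h at 37 C; add compounds by pin tool; incubate 16 h at 37 C; add FRET substrate; read fluorescence after 2 h at RT.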

Results filed as inconclusive are left out. Active and inactive are the calls of the source. Unless noted, calls come from the whole dose curve; as a rule, active = well fitted curve in the direction sought with a large enough effect in the repeat runs; inconclusive = weak or mixed curves; inactive = no such curve, though single readings can be large; an effect the other way counts as inactive or inconclusive.

Chain of Peroxisome proliferator-activated receptor gamma (Homo sapiens) (P37231 whole entry, looked up): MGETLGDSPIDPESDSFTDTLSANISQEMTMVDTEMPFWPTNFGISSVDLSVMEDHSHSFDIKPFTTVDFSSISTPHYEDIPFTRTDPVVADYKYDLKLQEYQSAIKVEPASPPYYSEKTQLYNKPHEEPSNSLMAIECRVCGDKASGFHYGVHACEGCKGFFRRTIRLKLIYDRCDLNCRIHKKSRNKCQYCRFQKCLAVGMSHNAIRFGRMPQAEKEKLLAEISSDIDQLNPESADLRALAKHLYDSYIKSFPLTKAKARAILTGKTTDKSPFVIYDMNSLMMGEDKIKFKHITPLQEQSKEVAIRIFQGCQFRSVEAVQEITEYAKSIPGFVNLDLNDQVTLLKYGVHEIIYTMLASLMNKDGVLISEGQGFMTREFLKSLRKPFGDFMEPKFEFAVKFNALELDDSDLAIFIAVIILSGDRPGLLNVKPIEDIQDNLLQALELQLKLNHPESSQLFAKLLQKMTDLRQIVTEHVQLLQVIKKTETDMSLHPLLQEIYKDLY
Chain of Aryl hydrocarbon receptor (Homo sapiens) (P35869 whole entry, looked up): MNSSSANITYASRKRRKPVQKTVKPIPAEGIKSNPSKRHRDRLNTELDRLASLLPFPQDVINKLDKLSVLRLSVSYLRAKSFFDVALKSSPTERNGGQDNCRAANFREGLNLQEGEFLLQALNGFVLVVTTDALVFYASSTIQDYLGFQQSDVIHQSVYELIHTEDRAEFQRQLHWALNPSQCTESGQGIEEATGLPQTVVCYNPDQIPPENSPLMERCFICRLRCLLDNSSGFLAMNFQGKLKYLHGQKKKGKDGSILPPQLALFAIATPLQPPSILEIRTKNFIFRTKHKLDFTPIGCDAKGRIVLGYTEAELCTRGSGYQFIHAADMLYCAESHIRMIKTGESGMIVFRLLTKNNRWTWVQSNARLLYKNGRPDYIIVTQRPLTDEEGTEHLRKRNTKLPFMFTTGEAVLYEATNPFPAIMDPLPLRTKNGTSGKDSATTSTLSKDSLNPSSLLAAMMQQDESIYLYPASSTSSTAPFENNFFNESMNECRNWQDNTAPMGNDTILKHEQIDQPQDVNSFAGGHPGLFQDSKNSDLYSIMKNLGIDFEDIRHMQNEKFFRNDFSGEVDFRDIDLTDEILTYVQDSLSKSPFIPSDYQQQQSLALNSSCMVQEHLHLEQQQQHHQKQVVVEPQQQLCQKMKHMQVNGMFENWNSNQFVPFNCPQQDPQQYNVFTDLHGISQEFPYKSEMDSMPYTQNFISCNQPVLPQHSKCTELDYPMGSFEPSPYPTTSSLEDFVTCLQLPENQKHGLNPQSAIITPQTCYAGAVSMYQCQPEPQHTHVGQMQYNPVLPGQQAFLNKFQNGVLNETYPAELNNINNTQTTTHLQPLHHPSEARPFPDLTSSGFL

Turning to `O=C(CCCCCCC(=O)Nc1ccccc1)NO`, the Potency result in [1], in [2], in experiment [3], in experiment [4] and in [5] was “inactive” throughout.
As for `CCc1cccc(N(C)C(N)=Nc2cccc3ccccc23)c1`, the Potency entry in experiment [1], in experiment [6], in [7], in experiment [3], in [4] and in [5] was “inactive” throughout.
For `O=C(CCC1CCN(Cc2ccccc2)CC1)c1ccc2c(c1)NCCCC2`, the Potency in experiment [1] and in [10] was 23.7 µM (active) each time. The Potency result in [8], in experiment [9], in experiment [6], in experiment [7], in experiment [3] and in [4] was “inactive” each time.
Turning to `CC(CCc1ccc2c(c1)OCO2)NN` (centres undefined), the Potency result in experiment [2], in experiment [8], in [9], in [6], in experiment [7] and in experiment [3] was “inactive” throughout. In addition, the Potency entry in [4] and in [5] was “inactive” each time.
As to `Fc1ccccc1[C@@H](F)COC1CCC(Nc2ncnc3[nH]ncc23)CC1` (some centres undefined), the Potency result in experiment [1], in experiment [7], in experiment [3] and in experiment [4] was “inactive” each time. Also, the Potency in experiment [2] is 30.6 µM (active).
`CC(=N\O)/C(C)=N/O`: the Potency entry in experiment [1], in experiment [8], in experiment [6], in experiment [7], in [3] and in [4] was “inactive” in each case. Also, the Potency result in experiment [5] was “inactive”.
`C(=C\c1ccccc1)/CN1CCN(C(c2ccccc2)c2ccccc2)CC1`: the Potency result in experiment [1], in experiment [2], in experiment [7] and in [3] was “inactive” in each case. Also, the Potency in experiment [5] is 29.8 µM (active).
Consider `CCCCCCCCCCOS(=O)(=O)O`, for which the Potency entry in experiment [1], in experiment [2], in experiment [6], in [7], in experiment [3] and in [4] was “inactive” in each case. Moreover, the Potency result in [5] is “inactive”.
`CC1=C(/C=C/C(C)=C\C=C\C(C)=C\C(=O)O)C(C)(C)CCC1`: the Potency entry in experiment [1], in experiment [2], in experiment [6], in [7], in experiment [3] and in experiment [4] was “inactive” throughout. For the same compound, in experiment [5], the Potency entry is “inactive”.
With `NC(=O)Cn1c(=O)cc(CCN2CCN(c3nccc4sccc34)CC2)c2ccc(F)cc21`, the Potency entry in experiment [1], in experiment [8], in experiment [6], in experiment [10], in experiment [7] and in experiment [3] was “inactive” each time. For the same compound, the Potency entry in experiment [4] and in experiment [5] was “inactive” in each case.
As for `Nc1nc(Cl)nc2c1ncn2[C@@H]1O[C@H](CO)[C@@H](O)[C@@H]1F`, the Potency entry in [1], in [2], in experiment [6], in experiment [7], in [3] and in experiment [4] was “inactive” each time. In experiment [5], the Potency result is “inactive”.
As for `CO[C@H]1C=CO[C@@]2(C)Oc3c(C)c(O)c4c(O)c(c5c(c4c3C2=O)=NC2(CCN(CC(C)C)CC2)N=5)NC(=O)/C(C)=C\C=C/[C@H](C)[C@H](O)[C@@H](C)[C@@H](O)[C@@H](C)[C@H](OC(C)=O)[C@@H]1C`, the Potency entry in experiment [1], in experiment [6], in experiment [3] and in experiment [4] was “inactive” each time. For the same compound, the Potency in [2] was 15 µM (active); in [5] it was 24 µM (active).
As to `COc1ccc(CCC(=O)c2c(O)cc(O[C@@H]3O[C@H](CO)[C@@H](O)[C@H](O)[C@H]3O[C@@H]3O[C@@H](C)[C@H](O)[C@@H](O)[C@H]3O)cc2O)cc1O`, the Potency result in experiment [2], in experiment [8], in experiment [9], in [6], in experiment [10] and in experiment [7] was “inactive” throughout. Also, the Potency entry in experiment [3], in experiment [4] and in experiment [5] was “inactive” throughout.
For the compound `CN(C)CCOC1=Cc2ccccc2Sc2ccc(Cl)cc21`, the Potency result in [1], in experiment [6], in experiment [10], in experiment [7], in experiment [3] and in experiment [4] was “inactive” in each case. Besides, the Potency in [5] is 26.6 µM (active).
With `COc1cc2c(N3CCN(C(=O)Nc4ccc(OC(C)C)cc4)CC3)ncnc2cc1OCCCN1CCCCC1`, the Potency in experiment [2] was 23.7 µM (active). For the same compound, the Potency entry in experiment [8], in [9], in experiment [6], in [7], in [3] and in experiment [4] was “inactive” each time.
`Oc1cc(O)c(Cl)cc1Cl`: the Potency result in experiment [2], in experiment [8], in experiment [9], in experiment [6], in [7] and in experiment [3] was “inactive” each time. Also, in [4], the Potency is 50.2 µM (active).
As to `Brc1cc(-c2ccc(Br)c(Br)c2Br)cc(Br)c1Br`, in experiment [1], the Potency was 8.5 µM (active). Also, the Potency result in [2], in [6], in experiment [7], in experiment [3], in [4] and in experiment [5] was “inactive” throughout.
On to `CC(C)(C)CC(C)(C)c1ccc(OCCO)cc1`, for which the Potency entry in [1], in [8], in experiment [6], in experiment [7] and in experiment [3] was “inactive” throughout.
`CCCCC(=O)O[C@]1(C(=O)CO)[C@@H](C)C[C@H]2[C@@H]3CCC4=CC(=O)C=C[C@]4(C)[C@@]3(F)[C@@H](O)C[C@@]21C`: the Potency result in experiment [2], in [8], in experiment [9], in experiment [6], in experiment [7] and in experiment [3] was “inactive” throughout. Moreover, the Potency entry in experiment [4] and in [5] was “inactive” in each case.
